According to PubChem BioAssay AID1159580 (chemical genetic matrix, 2015):
Hit rate of the full screen: of about 5,500 compounds, about 2,000 (36%) were called active. Another 18% or so got no clear call; they are omitted. Cut-off read from the data, not from the text of the source: active = normalized growth mostly below about 0.91 (no sharp cut-off); inconclusive = no clear call, values can overlap the other calls; inactive = mostly above about 0.92. The list shows a part of the results.

Test: chemical genetic growth profiling, strain panel (AID 1159580);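 note: tested at 20 µM; growth read once vehicle control cultures reached saturation at 30 °C; 1 = growth at the plate median or of vehicle wells; lower values mean less growth of the strain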
Conditions: S. cerevisiae deletion strains, growth OD
[1] = locus YAL013W, strain DEP1, active compounds read low
[2] = locus YAL040C, strain CLN3, active compounds read low
[3] = locus YDR363W, strain ESC2, active compounds read low
[4] = locus YER002W, strain NOP16, active compounds read low
[5] = locus YNL153C, strain GIM3, active compounds read low
[6] = locus YNL175C, strain NOP13, active compounds read low
[7] = locus YNL197C, strain WHI3, active compounds read low
[8] = locus YNL224C, strain SQS1, active compounds read low
[9] = locus YOR083W, strain WHI5 (second series), active compounds read low

Measured: normalized growth

N=c1ccn2c(n1)OC1C(O)[C@@H](CO)O[C@H]12 (some centres undefined)
inactive: [1] 0.99 | [2] 1 | [3] 0.986 | [4] 1.01 | [5] 1.02 | [6] 1 | [7] 1 | [8] 1.03 | locus YNL322C, strain KRE1, active compounds read low 1 | [9] 1.03

CC(N)Cc1c[nH]c2ccc(OCc3cccs3)cc12 (centres undefined)
inactive: [1] 1 | [2] 1.02 | [3] 0.984 | [4] 1.02 | locus YGR078C, strain PAC10, active compounds read low 1.01 | locus YJR075W, strain HOC1, active compounds read low 1 | locus YMR307W, strain GAS1, active compounds read low 1.02 | [5] 1.02 | [6] 0.986 | [7] 1.01 | [8] 1.01 | [9] 0.981 | locus YPL055C, strain LGE1, active compounds read low 1 | locus YPL241C, strain CIN2, active compounds read low 1.01
